Mtb FBA inh: Mtb fructose-bisphosphate aldolase inhibition | 360,000 compounds, 2.3% hits | inhibition, % at 1 µM | P9WQA3 | AID 588726 | purified M. tuberculosis FBA, fluorescence read-out
Target sequence (P9WQA3 whole entry, looked up): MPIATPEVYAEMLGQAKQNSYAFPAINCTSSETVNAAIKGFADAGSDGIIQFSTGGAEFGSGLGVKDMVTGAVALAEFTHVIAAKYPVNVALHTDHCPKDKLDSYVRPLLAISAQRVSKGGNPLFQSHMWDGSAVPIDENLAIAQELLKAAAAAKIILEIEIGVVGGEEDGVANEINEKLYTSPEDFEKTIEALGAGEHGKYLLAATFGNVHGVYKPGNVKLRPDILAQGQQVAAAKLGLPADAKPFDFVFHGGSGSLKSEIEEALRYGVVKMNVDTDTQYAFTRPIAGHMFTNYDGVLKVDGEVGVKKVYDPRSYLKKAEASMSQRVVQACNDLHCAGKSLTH
Mtb UGM inh: inhibitors of M. tuberculosis UDP-galactopyranose mutase; P9WIQ1; purified UGM, fluorescence polarization probe displacement; inhibition, % at 10 µM; 320,000 compounds, 0.06% hits; AID 504406; in the data active = inhibition above about 10%, passing the limit was not always enough
GDH-TPI counter-1: counter-screen for M. tuberculosis FBA inhibitors: GDH-TPI coupled enzymes; 360,000 compounds, 1.2% hits; inhibition, % at 4.8 µM; GDH-TPI coupled enzyme counterscreen, NADH absorbance; in the data active = inhibition above about 30%
Rv3671c protease: inhibits the M. tuberculosis serine protease Rv3671c; P9WHR9; inhibition, % at 5.96 µM; 320,000 compounds, 0.048% hits; in the data active = inhibition above about 38%;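 also: extracellular domain of Rv3671c used as enzyme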
Mtb FBA confirm: confirmation of M. tuberculosis fructose-bisphosphate aldolase inhibitors; shares compounds with Mtb FBA inh; purified M. tuberculosis FBA, fluorescence read-out; inhibition, % at 1 µM; 5,600 compounds, 78% hits
GDH-TPI counter-2: GDH-TPI inhibition counter-screen for FBA inhibitors; shares compounds with Mtb FBA inh; AID 652141; GDH-TPI coupled enzyme counterscreen, fluorescence; inhibition, % at 1 µM; 5,600 compounds, 81% hits; in the data active = inhibition above about 10%
GDH-TPI dose: GDH-TPI dose response counter-screen for Mtb FBA. shares compounds with Mtb FBA inh. GDH-TPI coupled enzyme assay, fluorescence, artifact counterscreen. IC50, µM. 170 compounds, 79% hits; call rule not given here
A number is an active result; . = inactive; / = no result given; + = active, no number. An excerpt weighted towards active compounds, which were near 3.5% of everything screened. Rule as the data show it, unless noted: active = inhibition above about 27%; inactive = the rest.

SMILES	Mtb FBA inh	Mtb UGM inh	GDH-TPI counter-1	Rv3671c protease	Mtb FBA confirm	GDH-TPI counter-2	others
CCOc1ccc(-c2cc(C)n3nc(C(N)=O)cc3n2)cc1	52	.	.	.	.	.
c1ccc(-n2cnnc2SCc2cn3cccnc3n2)cc1	103	.	.	.	102	76
COc1ccc(NC(=O)C2=CC(c3ccco3)=NS(=O)(=O)N2C)cc1OC	.	.	.	.	/	/
O=C1CSC(=S)N1N1C(=O)c2cccc([N+](=O)[O-])c2C1=O	/	.	/	.	/	/
CCOC(=O)C(=CNc1cccc(C)c1C)C(=O)OCC	.	.	.	.	/	/
CC1CCN(S(=O)(=O)CCNC(=O)c2ccccc2)CC1	.	.	.	.	/	/
CCOC(=O)C1(C)CCCCCN1C(=O)c1ccc(C(=O)OC)cc1 (configuration not stated)	.	/	.	/	/	/
CC(=O)c1sc(=S)n(-c2ccc(Cl)cc2)c1C	.	.	.	.	/	/
COc1cc2c3nc4n(c(=O)c3n(CC(=O)NCC3CCCO3)c2cc1OC)CCS4 (configuration not stated)	62.6	.	.	.	179.8	174.2
OCc1ccc2c(c1)c(-c1ccc3c(c1)OCCO3)c(-c1ccccc1)n2-c1ccccc1	62	.	.	.	.	.	GDH-TPI dose=1.4
Cc1cccn2c(NCc3ccc4c(c3)OCO4)c(-c3ccc(O)cc3)nc12	52.6	.	.	.	182.5	112.0
COc1cc2[nH]c(C(=O)NCC3CCCO3)cc2c(OC)c1OC (configuration not stated)	32	.	.	.	+	+
Cc1ccc(S(=O)(=O)Cc2cn3cccnc3n2)cc1	92	/	.	/	50	32
CCOc1ccccc1NC(=O)NCc1ccccn1	.	.	.	.	/	/
O=c1c2c3c(sc2nc(N2CCNCC2)n1CCc1ccccc1)CCCCC3	.	.	.	.	/	/
c1ccc2[nH]c(-c3ccncc3)nc2c1	30	.	.	.	+	179
COc1cccc(-c2nc3ccccc3s2)c1O	.	.	.	.	/	/
CCN(CC)S(=O)(=O)c1ccc(C(=O)OCC(=O)Nc2ccc(-c3nc4ccc(C)cc4s3)cc2)cc1	28	.	.	.	.	.
Cc1ccc(NC(=O)CSc2nnc(CNC(=O)c3ccco3)n2C)cc1C	.	/	.	.	/	/
O=c1[nH]cnc2c1ncn2[C@@H]1O[C@H](COS(=O)(=O)O)[C@@H](O)[C@H]1O	.	.	.	.	/	/
O=C1CCNCCN1[C@H](CO)c1ccccc1	.	.	.	.	/	/
COc1ccc(CNC(=O)c2cnc3scc(C)n3c2=O)cc1	.	.	.	.	/	/
COC(=O)[C@]1(C)N[C@H](CN(C)C(=O)Nc2ccc(C)cc2)[C@@H]2C(=O)N(C)C(=O)[C@@H]21	.	.	.	.	/	/
O=C(NCc1c(Cl)cccc1Oc1ccccc1)c1ccccc1	.	.	.	.	/	/
CC(C)(C)Nc1c2ccccc2nc2ccccc12	42.2	.	.	.	94.2	70.7
SMILES	Mtb FBA inh	Mtb UGM inh	GDH-TPI counter-1	Rv3671c protease	Mtb FBA confirm	GDH-TPI counter-2	others
COc1ccc(NS(=O)(=O)c2ccc(C)c(C(=O)NCCCn3ccnc3)c2)cc1	.	/	.	/	/	/
Cc1cccc(C(=O)N2N=C(c3ccc(NS(C)(=O)=O)cc3)CC2c2cccs2)c1 (configuration not stated)	.	.	.	.	/	/
COc1ccc(CCn2c(=N)c(C(=O)NCc3ccco3)cc3c(=O)n4ccccc4nc32)cc1OC	.	/	.	/	/	/
COC(=O)c1ccc(/C=N/NC(=O)C(=O)NCC2CCCO2)cc1 (configuration not stated)	.	.	.	.	/	/
COc1ccc(OC)c(-c2nnc(-c3ccc(C)o3)o2)c1	103	.	.	.	101	84
Cc1cccc(NC(=O)c2cccc(N3C(=O)CCC3=O)c2)c1	.	.	.	.	/	/
Cc1ccc(C2=NN(C(=O)CN3CCN(C4CCS(=O)(=O)C4)CC3)C(c3ccco3)C2)cc1 (configuration not stated)	.	.	.	.	/	/
Cc1cc(-c2ccc(/C=N/n3cnnc3)o2)c(C)c([N+](=O)[O-])c1	.	.	.	.	/	/
CCOc1c2ccoc2nc2c(OC)c(OC)ccc12	67.2	.	.	.	+	175.3
Cc1cccc(-c2nc3ccc(C(=O)N4CCC5(CC4)OCCO5)cc3nc2-c2cccc(C)c2)c1	42.5	.	.	.	117.2	78.6
C=CCNC(=O)c1cc(-c2ccncc2)nc2c(C)cc(C)cc12	60.0	.	.	.	151.7	129.8
CCOC(=O)C1(C)CCN1C(=O)c1cc2ccccc2s1 (configuration not stated)	.	/	.	/	/	/
Cc1cc(OC(C)C(=O)NCCN2CCOCC2)c2c(C)c(C)c(=O)oc2c1 (configuration not stated)	51.1	.	.	.	116.1	93.5
O=C(O)CCN1C(=O)c2ccc(NC(=O)c3cccs3)cc2C1=O	32.5	.	.	.	182.5	171.2
COc1cccc(/C=N/Nc2nn3cnnc3c3ccccc23)c1	.	.	.	.	/	/
Nc1nccc(/C=C/c2ccc(Cl)cc2)n1	30	.	.	.	84	49
S=c1nc(Cc2ccccc2)[nH]c2ccccc12	.	.	.	.	/	/
Cc1csc(SCC(=O)N(C)CC(=O)Nc2ccc(F)cc2)n1	27.9	.	.	.	29.5	13.1
O=C(NCCCN1CCCC1=O)c1sc2ccccc2c1Cl	.	.	.	.	/	/
Cc1cccc(S(=O)(=O)c2c(N)n(Cc3ccco3)c3nc4ccccc4nc23)c1	101	.	.	.	76	61
COc1ccc(-c2nc3nc(C)cc(C)n3n2)cc1	57	.	.	.	49	38
CSCCC(NC(=O)COc1ccccc1)C(=O)N(C)Cc1ccc(SC)cc1 (configuration not stated)	.	.	.	.	/	/
Cc1ccccc1N(CC(=O)NCC1CCCO1)C(=O)CCC(=O)Nc1nccs1 (configuration not stated)	.	.	.	.	/	/
CSc1ncccc1C(=O)Nc1cc(Cl)ccc1N1CCOCC1	.	.	.	.	/	/
CCOC(=O)N1CCC(NC(=O)C2CCN(c3ccc(N4CCOCC4)nn3)CC2)CC1	31	.	.	.	123	107
CCN1CCSc2ccc(C(=O)NCc3cc(Br)ccc3OC)cc21	36.6	.	.	.	101.6	75.8
COc1cccc(-n2cnnc2SC(C)C(=O)NC2CCCC2)c1 (configuration not stated)	.	.	.	.	/	/

Screening data as filed in PubChem.
